This is a sample that favours compounds with a hit; in the whole collection about 19% have one here.
HT1080NT lethal: qHTS for induction of synthetic lethality in tumor cells producing 2HG: qHTS for the HT-1080-NT fibrosarcoma cell line | HT-1080-NT fibrosarcoma viability, CellTiter-Glo ATP luminescence, 48 h | Potency, µM (series often up to 46.1 µM), for inactives: at the top dose activity, negative = less viability, usual class: cytotoxic | 360,000 compounds, 1.6% hits | AID 686970, 2013;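 further: NT is the 2HG producing partner of a matched IDH1 knockdown line; potency means the concentration at half of the fitted maximal effect; 0% = DMSO-treated cells and -100% = media-only wells without cells; nearly all actives have a fitted effect of over 55% in size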
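HT-1080-NT; 750 cells/well; 5% FBS RPMI; 48 h compound, 37 degrees C; CellTiter-Glo luminescence; curve fitting and curve-class assignment.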
DT40 TDP1 no CPT: qHTS for Inhibitors of human tyrosyl-DNA phosphodiesterase 1 (TDP1): qHTS in cells in absence of CPT; Potency, µM (doses to about 46.2 µM), without a hit: top-dose activity change, negative = growth inhibition, hits mostly inhibitors; DT40 Tdp1-/- hTDP1 cells, no CPT, ATP luminescence, 48 h; 420,000 compounds, 15% hits; further: potency means the concentration at half of the fitted maximal effect; nearly all actives have a fitted effect of over 55% in size
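Chicken DT40 Tdp1-/- cells complemented with human TDP1, screened without camptothecin (DMSO vehicle only), 400 cells/well. Compounds pin-transferred, cells incubated at 37 °C for at least 48 hr. Growth read as ATP-dependent luminescence (CellTiter-Glo, 30 min at RT).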
HT1080 IDH1KD tx: qHTS for induction of synthetic lethality in tumor cells producing 2HG: qHTS for the HT-1080-IDH1KD cell line. HT-1080 IDH1 knockdown viability, ATP luminescence, 48 h. Potency, µM (highest dose often 46.1 µM), for the others: top-dose activity, negative = toxicity, usual class: cytotoxic. 360,000 compounds, 2% hits;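 further: potency means the concentration at half of the fitted maximal effect; 0% = DMSO wells and -100% = cell-free medium wells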
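Cytotoxicity counter-line: IDH1KD HT-1080, 48 h, CellTiter-Glo. Curves classed by r2, magnitude and activity.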
IL-1B inflam inh: qHTS for Inhibitors of Inflammasome Signaling: IL-1-beta AlphaLISA Primary Screen. THP-1 LPS/ATP IL-1B secretion, AlphaLISA, 16 h; active compounds read low. activity change, % at 57.5 µM. 360,000 compounds, 4.7% hits. AID 743279, 2014; in the data active means activity change below about -50%; inconclusive means mostly about -30% to -49%
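Secreted IL-1B measured by AlphaLISA bead assay after 16 h compound exposure of THP-1 cells; compounds (final up to 57.5 uM) added 1 h before LPS (250 ng/mL) and ATP (1.25 mM) stimulation; lower signal means less secretion.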
DT40 TDP1 CPT: qHTS for Inhibitors of human tyrosyl-DNA phosphodiesterase 1 (TDP1): qHTS in cells in presence of CPT. AID 686979, 2013. 420,000 compounds, 12% hits. Potency, µM (top dose mostly 46.2 µM), for inactives: at the highest dose activity change, negative = growth inhibition, usual class: inhibitors. chicken DT40 Tdp1-/-;hTDP1 cells + 20 nM CPT, ATP luminescence, 48 h; further: potency means the concentration at half of the fitted maximal effect; nearly all actives have a fitted effect of over 55% in size
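Cell growth measured by CellTiter-Glo luminescence after a minimum 48 h, 37 C compound exposure with 20 nM CPT in Tdp1-knockout DT40 cells stably expressing hTDP1, seeded 400/well; qHTS titration format.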
Starred values were filed as active, the others as inactive; u = inconclusive; x = no result shown; [ ] = remark or other dose. Unless noted, the call rests on the fitted dose curve; in most records, active means well fitted curve in the direction sought with a large enough effect; inconclusive means small, poorly fitted or top-dose-only effect, or another doubt; inactive means no such curve, though single readings can be large; an effect the other way counts as inactive or inconclusive. Unless noted, on the % scale 0 is the no-effect control and ±100 the full control effect.

SMILES	HT1080NT lethal	DT40 TDP1 no CPT	HT1080 IDH1KD tx	IL-1B inflam inh	DT40 TDP1 CPT
CC(/C=N/NC(=O)c1nnn(-c2nonc2N)c1CN1CCCCC1)=C\c1ccccc1	u	u	u	-6.7	u
CCOC(=O)Cc1csc(NS(=O)(=O)c2ccc(SC)cc2)n1	-0.2%	3.6%	-10.8%	5.4	6.9%
N=c1ccn(Cc2ccccc2Cl)cc1	-0.5%	4.61µM*	-16.5%	-5.7	5.17µM*
CC(=O)Nc1cccc(NC(=O)c2cc(-c3cccnc3)nc3ccc(Br)cc23)c1	u	17.8µM*	u	-19.2	17.8µM*
c1ccc(CCCCN2C(Nc3ccccc3)=NC[C@@H]2Cc2ccccc2)cc1	-22.7%	23.1µM*	-4.8%	-55.3*	u
COc1ccccc1C(=O)NNC1=C(C(=O)C(F)(F)F)CCC1	3.55µM*	u	2.24µM*	82.8	u
Nc1cc(N)nc(SCC(=O)NCC(=O)Nc2ccc(F)c(F)c2F)n1	-5.5%	1.3%	-9.0%	12.9	-3.6%
O=C1/C(=C/c2ccccc2)CSc2sccc21	-8.2%	u	-3.0%	0.7	-28.5%
CCOc1ccc(C(=O)CCC(=O)NN2CCCCC2)cc1	12.6%	-1.9%	14.1%	4.2	0.1%
CCOc1ccc(NC(=O)c2ccncc2)cc1	13.5%	-6.9%	5.7%	-7.9	-9.5%
O=C(NCCN1C(=O)S/C(=C\c2ccc(F)cc2)C1=O)C1CCN(S(=O)(=O)c2cccs2)CC1	3.8%	10.3µM*	15.1%	19.0	11.6µM*
Cc1occc1-c1nnc(SCC(=O)Nc2ccccc2)n1Cc1ccccc1	-11.8%	u	-0.3%	-9.5	-20.0%
Cc1ccc(C(NC(=O)N2CCOCC2)C(Cl)(Cl)Cl)cc1F (stereo not given)	1.4%	-23.9%	-1.8%	4.5	u
CC(C)CC1(C)NC(=O)N(CC(=O)Nc2ccc3c(c2)CCC3)C1=O (stereo not given)	u	25.9µM*	-27.8%	0.0	u
COc1ccc(-c2cc(-c3nnc(COC(=O)c4ccc(O)cc4)o3)c3ccccc3n2)cc1OC	u	10.3µM*	u	u	u
CC(C)c1ccc(/C=N/NC(=O)c2ccccn2)cc1	u	-11.1%	u	-52.5*	0.0326µM*
COc1ccc(O)c(C(=O)c2coc(=N)c(C(=O)Nc3ccc(SC(F)F)cc3)c2)c1	-10.2%	18.4µM*	-14.0%	-54.4*	u
Cc1cc(-c2ccc(S(=O)(=O)Nc3cccc(C)c3C)s2)on1	x	2.59µM*	x	x	2.91µM*
COc1ccccc1C1CN(Cc2c(C)nc3sccn23)Cc2ccccc2O1 (stereo not given)	x	-19.6%	x	x	6.7%[9.04 µM]
Cc1occc1-c1nnc(SCC(=O)c2ccc(F)cc2)o1	-0.8%	u	-4.4%	-8.4	-27.3%
CCCNS(=O)(=O)c1ccc2c(c1)n(C)c(=O)n2C	-3.7%	-22.4%	1.2%	5.5	-11.4%
CCOCCCNc1nc2cc(OC)c(OC)cc2c2nc(-c3ccccc3)nn12	x	6.51µM*	x	x	10.3µM*
COc1cc2c(cc1OC)C1C/C(=N\O)C(CC(C)C)CN1CC2 (stereo not given)	0.3%	20.6µM*	-2.1%	29.6	u
COc1ccc(S(=O)(=O)N2CCN(Cc3nc4ccc(C)cc4o3)CC2)cc1Cl	x	u	x	x	18.4µM*
Cc1sc2ccccc2c1CNC[C@H]1O[C@@H](n2cnc3c(N)ncnc32)[C@H](O)[C@@H]1O	5.9%	-26.6%	-0.1%	1.2	-9.3%
SMILES	HT1080NT lethal	DT40 TDP1 no CPT	HT1080 IDH1KD tx	IL-1B inflam inh	DT40 TDP1 CPT
COc1cccc(CNC(=O)c2ccc3c(c2)nc2n3CCOC2)c1	x	6.0%	x	x	14.1%
CCOC(=O)c1cc(C#N)c(C)nc1N(CC)CC	15.1%	-5.5%	2.5%	8.9	14.6%
c1ccc2c(c1)ccn1c(Cc3ccsc3)c(C3CCCCC3)nc21	-17.7%	14.6µM*	u	11.3	18.4µM*
COc1ccc(C(=O)N2CCN(c3ccc(NC(=O)c4cccs4)cc3)CC2)cc1	0.9%	u	5.3%	u	u
CN(CC(=O)Nc1ccc(Cl)cc1)c1ccc(S(=O)(=O)N2CCCCC2)cc1[N+](=O)[O-]	-23.3%	u	u	-60.6*	18.4µM*
CCCCOP(=O)(OCCCC)C1(NS(=O)(=O)c2ccccc2)C=CC(=O)c2ccccc21 (stereo not given)	20.6µM*	23.1µM*	23.1µM*	5.6	16.4µM*
Cc1ccc(C(C)C)c(OCC(=O)Nc2ccc(O)c(-c3nc4cc(Cl)ccc4o3)c2)c1	x	-6.8%	x	x	8.7%
Cc1ccc(N2CCN(C3=NC(=O)C(Cc4ccccc4)S3)CC2)cc1 (stereo not given)	6.7%	23.1µM*	11.4%	4.1	29.1µM*
CCOC(=O)Cc1csc(NC(=O)c2ccc(Cl)s2)n1	-3.6%	u	-17.0%	53.4	u
COc1ccc2cc3cc(C(=O)NCCCN4CCc5ccccc5C4)sc3nc2c1	9.7%	u	1.5%	u	u
COc1ccc(C(=O)Cn2nc(CNc3ccc(Br)cc3)[n+]3c2CCCCC3)cc1	u	2.59µM*	u	-80.3*	3.66µM*
CNC(=O)C[C@H]1C(=O)N(c2ccc(Br)cc2)C[C@@H]1CSC	14.2%	-24.8%	8.2%	18.3	-17.2%
CCOC(=O)C1CCCN(C(=O)c2ccc(F)c(Cl)c2)CC1 (stereo not given)	15.7%	-20.3%	14.9%	28.9	-11.7%
CCC1(c2ccccc2)NC(=O)N(CC(=O)Nc2cc(S(=O)(=O)N3CCCCC3)ccc2N(C)C)C1=O (stereo not given)	-23.3%	20.6µM*	-21.3%	-29.9	u
CN(C)Cc1c(C(=O)N/N=C/c2ccccc2OCc2c(F)cccc2Cl)nnn1-c1nonc1N	11.6µM*	5.17µM*	8.2µM*	40.5	4.11µM*
COc1ccc(C2CCCN2C(=S)Nc2ccc(C)cc2C)cc1OC (stereo not given)	3.8%	25.9µM*	-11.3%	-15.1	-23.5%
COc1ccc(OC)c(/C=C/c2ccccc2)c1	x	-0.7%	x	x	-25.1%
CCOc1cccc(C2c3c(oc4ccc(F)cc4c3=O)C(=O)N2CCc2ccc(OC)cc2)c1 (stereo not given)	x	u	x	x	5.17µM*
COc1cccc(CNC(=O)CCC2CCCN(C/C=C/c3ccccc3OC)C2)c1 (stereo not given)	-14.4%	23.1µM*	-22.5%	u	u
CCn1c(SCC(=O)N=Nc2c(O)[nH]c3ccccc23)nc2ccccc21	-12.5%	16.4µM*	-6.7%	0.8	16.4µM*
c1ccc(CNCCC(Cc2ccccc2)c2ccco2)cc1 (stereo not given)	16.4µM*	16.4µM*	16.4µM*	-79.7*	u

High-throughput results: PubChem, National Center for Advancing Translational Sciences (NCATS)
